The values below come from PubChem BioAssay.

The nature of assay [1]: small molecules captured by biotinylated probe aFSTL3 – biochemical, small-molecule microarray, fluorescence 635/667, stem cell growth factor project, primary screen (AID 1064).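 Further: measures binding of the biotinylated anti-FSTL3 antibody to printed compounds.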 As to conditions: higher = more signal.
A short description of assay [2]: binders from COS7 lysate, DM2A8 probe, primary screen, torsin A project, cell lysate, small-molecule microarray, fluorescence 635/667 (AID 1065). As to conditions: higher = more signal, COS7 lysate expressing mutant human TOR1A.
The nature of assay [3]: small molecules captured by biotinylated probe aFGF2 – biochemical, small-molecule microarray, fluorescence 635/667, stem cell growth factor project, primary screen (AID 1067).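 Further: measures binding of biotinylated aFGF2 protein to printed compounds on slides; z-score merges feature fluorescence and signal-to-noise across triplicate slides.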 As to conditions: higher = more signal.
The nature of assay [4]: small molecules captured by biotinylated probe aFGF10 – biochemical, small-molecule microarray, fluorescence 635/667, stem cell growth factor project, primary screen (AID 1071).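 Further: score merges 667 nm spot intensity and signal to noise from triplicate slides.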 As to conditions: higher = more signal.
Assay [5] addresses Neurogenic locus notch homolog protein 2 (Homo sapiens) (UniProt Q04721). Description: small molecules binding Notch2 protein – biochemical, small-molecule microarray, 635 nm fluorescence, stem cell growth factors, primary screen (AID 1073). As to conditions: higher = more signal.
Assay [6] concerns the target Pro-neuregulin-1, membrane-bound isoform (Homo sapiens) (UniProt Q02297). The assay can be described thus: small molecules binding neuregulin-1 protein – biochemical, small-molecule microarray, fluorescence 635/667, psychiatric disease protein project, primary screen (AID 1075).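 Further: score combines 667 nm spot fluorescence with signal to noise.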 As to conditions: NRG1 binding, 635 nm fluorescence, higher = more signal.
Assay [7] deals with Neuregulin-1 EGF-like domain. The assay can be described thus: small molecules binding NRG1 EGF domain – biochemical, small-molecule microarray, 635 nm fluorescence, primary screen (AID 1081).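 Further: binding of the protein to compounds printed on small-molecule microarray slides.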 The conditions noted are these: higher = more signal.
Assay [8] in a line: FRG1 expression reporter modulators in myotubes – cell-based, C2C12 myotubes, firefly/Renilla luciferase, luminescence, FRG1 inhibition for FSHD, primary screen (AID 1084). As to conditions: FRG1 promoter luciferase, higher = more signal, called active from +8 up or from −8 down.
A short description of assay [9]: small molecules captured by biotinylated probe aFST – biochemical, small-molecule microarray, fluorescence 635/667, stem cell growth factor project, primary screen (AID 1086).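 Further: score merges 667 nm fluorescence with signal-to-noise of each printed compound spot.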 As to conditions: higher = more signal.
Assay [10] can be described thus: binders of probe aHhip on microarray, primary screen, stem cell growth factor project, biochemical, small-molecule microarray, fluorescence 635/667 (AID 1087).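 Further: score merges spot fluorescence at 667nm with spot signal to noise ratio.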 As to conditions: higher = more signal.
The test system of assay [11] is PRMT1 (protein arginine N-methyltransferase 1). The assay can be described thus: small molecules binding arginine methyltransferase PRMT1 – biochemical, small-molecule microarray, 635 nm fluorescence, primary screen (AID 1088).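 Further: binding of Prmt1 protein to compounds spotted on small-molecule microarray slides.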 As to conditions: higher = more signal.
Assay [12] can be described thus: growth effects on S. cerevisiae YJM789 – YJM789 clinical isolate, OD600, 24 h, basal, primary screen (AID 1089).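 Further: growth of clinical yeast isolate S. cerevisiae YJM 789 seeded 1000 cells per well; test concentration not given here.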 As to conditions: higher = more signal, called active from +8 up or from −8 down.
A short description of assay [13]: S. pombe growth modifiers, basal conditions – strain 972, OD600, 24 h, no modulator, primary screen (AID 1090).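 Further: basal condition with compound alone and no growth modifier present; test concentration not given here.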 As to conditions: S. pombe 972 growth, higher = more signal, called active from +8 up or from −8 down.
Assay [14] in a line: budding yeast growth modifiers under rapamycin – strain BY4716, OD600, 96 h, primary screen (AID 1091). Further: test concentration not given here. As to conditions: S. cerevisiae BY4716 + rapamycin, higher = more signal, called active from +8 up or from −8 down.
The target of assay [15] is Torsin-1A-interacting protein 2 (Homo sapiens) (UniProt Q8NFQ8). Description: small molecules binding lysate-expressed LULL1 – cell lysate, human LULL1 lysate, 635/667 nm fluorescence, primary screen (AID 1092).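 Further: probe is lysate of COS7 cells overexpressing human LULL1; score merges per-feature 667 nm fluorescence with signal-to-noise.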 The conditions noted are these: small-molecule microarray, hLULL1 lysate binding, 635 nm fluorescence; higher = more signal.
Chain of Torsin-1A-interacting protein 2 (Homo sapiens) (Q8NFQ8 whole entry, looked up): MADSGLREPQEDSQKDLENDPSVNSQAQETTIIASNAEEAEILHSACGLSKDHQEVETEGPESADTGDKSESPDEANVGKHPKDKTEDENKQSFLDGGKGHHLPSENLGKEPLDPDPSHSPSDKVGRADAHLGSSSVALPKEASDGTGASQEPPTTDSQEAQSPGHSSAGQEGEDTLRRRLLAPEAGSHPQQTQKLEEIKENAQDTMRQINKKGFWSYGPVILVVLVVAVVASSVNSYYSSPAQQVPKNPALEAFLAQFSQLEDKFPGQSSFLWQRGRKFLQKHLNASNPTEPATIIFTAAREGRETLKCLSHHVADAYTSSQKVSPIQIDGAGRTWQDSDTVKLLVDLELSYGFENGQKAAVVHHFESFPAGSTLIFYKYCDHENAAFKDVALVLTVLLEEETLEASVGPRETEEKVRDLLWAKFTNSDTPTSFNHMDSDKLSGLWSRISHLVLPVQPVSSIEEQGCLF
Assay [16] can be described thus: optical density change of DRC41 E. coli – strain DRC41, OD650, 24 h, E. coli filamentation project, primary screen (AID 1093).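 Further: MC1000 strain lacking acrAB efflux and sulA so SOS filamentation is blocked; test concentration not given here.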 The conditions noted are these: E. coli DRC41 growth, higher = more signal, called active from +8 up or from −8 down.
A short description of assay [17]: probe aLefty2 binding to arrayed compounds – biochemical, biotinylated probe, 635/667 nm fluorescence, primary screen (AID 1094).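 Further: score merges spot fluorescence near 667 nm with spot signal-to-noise ratio.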 As to conditions: small-molecule microarray, higher = more signal.
Assay [18] deals with Noggin (protein binding on small-molecule microarray). Description: small molecules binding Noggin protein – biochemical, 635/667 nm fluorescence, primary screen (AID 1095).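 Further: score merges 667 nm feature fluorescence with signal to noise over triplicate slides.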 The conditions noted are these: 635 nm fluorescence, higher = more signal.
For assay [19], the target named is Neurogenic locus notch homolog protein 3 (Homo sapiens) (UniProt Q9UM47). Description: small molecules binding NOTCH3 protein – biochemical, 635/667 nm fluorescence, primary screen (AID 1096). The conditions noted are these: small-molecule microarray, 635 nm fluorescence, higher = more signal.
Assay [20] can be described thus: probe aEGFR binding to arrayed compounds – biochemical, biotinylated probe, 635/667 nm fluorescence, primary screen (AID 1097).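 Further: probe is a biotinylated anti-EGFR antibody binding compounds printed on slides; score combines fluorescence near 667 nm and signal to noise of each spot.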 The conditions noted are these: small-molecule microarray, higher = more signal.

The source made the active and inactive calls.

Chain of Neurogenic locus notch homolog protein 2 (Homo sapiens) (Q04721 whole entry, looked up, canonical isoform): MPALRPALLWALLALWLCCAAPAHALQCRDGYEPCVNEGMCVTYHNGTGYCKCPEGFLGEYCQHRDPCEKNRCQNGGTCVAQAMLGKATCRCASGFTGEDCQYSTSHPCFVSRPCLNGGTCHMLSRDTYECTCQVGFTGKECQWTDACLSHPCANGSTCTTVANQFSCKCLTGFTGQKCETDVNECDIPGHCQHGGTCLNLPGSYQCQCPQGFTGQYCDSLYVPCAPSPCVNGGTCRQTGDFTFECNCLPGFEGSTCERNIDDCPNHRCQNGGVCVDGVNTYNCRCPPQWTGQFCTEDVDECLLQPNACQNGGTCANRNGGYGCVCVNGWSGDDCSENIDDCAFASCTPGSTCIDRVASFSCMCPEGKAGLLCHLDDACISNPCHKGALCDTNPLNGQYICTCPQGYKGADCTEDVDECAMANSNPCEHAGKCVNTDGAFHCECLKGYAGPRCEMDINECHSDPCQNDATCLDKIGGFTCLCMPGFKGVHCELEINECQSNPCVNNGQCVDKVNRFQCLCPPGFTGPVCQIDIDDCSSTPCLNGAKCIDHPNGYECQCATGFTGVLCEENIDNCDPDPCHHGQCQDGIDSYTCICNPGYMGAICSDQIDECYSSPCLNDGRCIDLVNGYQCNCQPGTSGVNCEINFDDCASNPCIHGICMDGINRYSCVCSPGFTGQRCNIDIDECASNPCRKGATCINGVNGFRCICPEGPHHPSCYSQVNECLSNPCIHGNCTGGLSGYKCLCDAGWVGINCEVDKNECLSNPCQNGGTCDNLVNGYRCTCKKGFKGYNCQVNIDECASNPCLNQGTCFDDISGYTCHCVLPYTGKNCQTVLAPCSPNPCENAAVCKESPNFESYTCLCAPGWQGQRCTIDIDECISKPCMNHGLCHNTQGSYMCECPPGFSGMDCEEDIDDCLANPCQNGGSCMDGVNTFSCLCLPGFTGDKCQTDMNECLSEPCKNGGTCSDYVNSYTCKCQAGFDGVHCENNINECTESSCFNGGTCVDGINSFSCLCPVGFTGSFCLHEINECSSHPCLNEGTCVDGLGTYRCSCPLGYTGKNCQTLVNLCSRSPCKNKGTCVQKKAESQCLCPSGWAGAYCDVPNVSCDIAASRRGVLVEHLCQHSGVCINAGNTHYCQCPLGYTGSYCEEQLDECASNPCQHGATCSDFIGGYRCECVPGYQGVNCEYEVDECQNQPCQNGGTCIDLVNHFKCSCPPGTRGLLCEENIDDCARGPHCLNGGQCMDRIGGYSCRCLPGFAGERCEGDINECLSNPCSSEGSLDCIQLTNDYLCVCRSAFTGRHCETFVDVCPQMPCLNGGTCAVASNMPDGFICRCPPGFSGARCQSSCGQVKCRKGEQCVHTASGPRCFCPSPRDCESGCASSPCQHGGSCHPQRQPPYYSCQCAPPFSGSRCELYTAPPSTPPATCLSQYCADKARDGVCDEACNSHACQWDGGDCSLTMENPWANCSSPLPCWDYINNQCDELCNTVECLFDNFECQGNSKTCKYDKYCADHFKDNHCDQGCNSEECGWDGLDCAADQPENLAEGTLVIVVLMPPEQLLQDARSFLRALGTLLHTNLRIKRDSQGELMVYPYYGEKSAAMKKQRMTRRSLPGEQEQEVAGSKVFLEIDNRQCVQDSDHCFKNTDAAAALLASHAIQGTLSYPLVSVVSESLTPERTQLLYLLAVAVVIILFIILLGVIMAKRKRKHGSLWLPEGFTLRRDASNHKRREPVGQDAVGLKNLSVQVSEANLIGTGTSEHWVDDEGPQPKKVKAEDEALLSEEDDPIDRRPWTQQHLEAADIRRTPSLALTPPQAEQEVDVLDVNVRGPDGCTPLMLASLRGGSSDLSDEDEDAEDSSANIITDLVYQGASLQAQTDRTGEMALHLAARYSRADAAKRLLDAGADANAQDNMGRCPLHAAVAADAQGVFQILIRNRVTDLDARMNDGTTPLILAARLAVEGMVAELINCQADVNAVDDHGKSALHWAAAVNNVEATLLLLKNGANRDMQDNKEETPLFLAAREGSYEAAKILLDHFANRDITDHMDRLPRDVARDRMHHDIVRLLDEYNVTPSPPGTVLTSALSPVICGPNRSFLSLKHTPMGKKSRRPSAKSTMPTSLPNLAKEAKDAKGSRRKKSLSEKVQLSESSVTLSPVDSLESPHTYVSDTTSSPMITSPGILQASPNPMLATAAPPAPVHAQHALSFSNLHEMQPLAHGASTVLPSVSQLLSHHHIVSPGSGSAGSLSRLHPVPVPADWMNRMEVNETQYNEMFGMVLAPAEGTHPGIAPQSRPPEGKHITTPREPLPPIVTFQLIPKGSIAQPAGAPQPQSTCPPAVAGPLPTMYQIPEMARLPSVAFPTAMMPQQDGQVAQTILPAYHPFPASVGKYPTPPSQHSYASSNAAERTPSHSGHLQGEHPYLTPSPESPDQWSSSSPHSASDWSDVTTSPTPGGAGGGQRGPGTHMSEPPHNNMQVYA
Chain of Pro-neuregulin-1, membrane-bound isoform (Homo sapiens) (Q02297 whole entry, looked up, the tested form may be a part, canonical isoform): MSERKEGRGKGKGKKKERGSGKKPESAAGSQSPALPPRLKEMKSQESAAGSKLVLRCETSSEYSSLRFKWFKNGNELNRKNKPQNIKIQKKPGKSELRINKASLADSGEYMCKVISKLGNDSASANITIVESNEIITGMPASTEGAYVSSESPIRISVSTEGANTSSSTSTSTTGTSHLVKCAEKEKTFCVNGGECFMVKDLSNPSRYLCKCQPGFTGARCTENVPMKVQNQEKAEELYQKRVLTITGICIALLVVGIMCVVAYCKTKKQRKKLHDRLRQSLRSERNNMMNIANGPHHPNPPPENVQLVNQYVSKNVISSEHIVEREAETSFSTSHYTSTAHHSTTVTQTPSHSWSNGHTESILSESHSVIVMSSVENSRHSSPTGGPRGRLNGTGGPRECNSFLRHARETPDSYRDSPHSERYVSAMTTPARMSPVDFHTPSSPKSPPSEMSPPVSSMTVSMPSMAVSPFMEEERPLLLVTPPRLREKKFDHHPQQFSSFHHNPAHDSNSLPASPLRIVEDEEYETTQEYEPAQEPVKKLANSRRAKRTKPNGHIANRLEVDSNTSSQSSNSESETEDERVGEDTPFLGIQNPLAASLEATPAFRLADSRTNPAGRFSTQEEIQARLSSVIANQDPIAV

Regarding `Cc1ccc(S[C@]2(C(=O)NCCCN(C)C)CC(=O)N(Cc3cc(C(F)(F)F)cc(C(F)(F)F)c3)[C@@H]2c2ccc(CO)cc2I)cc1`, the composite z-score in assay [1] was 0.746; in [2] it was 0.0752; in assay [3], -0.0894; in [4], -0.21; in assay [5], -1.21; in [6], 2.07. Moreover, the composite z-score in assay [7] was 0.634; in assay [9], -0.191; in [10] it was -0.0994; in assay [11] it was -0.371; in assay [15], 1.77; in assay [17], 0.269. The composite z-score in [18] was -1.64; in assay [19], -0.937; in assay [20], -0.0246. The z-score in [8] is 0.452 (inactive); in assay [12], -1.17 (inactive); in assay [13] it was -3.06 (inactive); in assay [14], 1.03 (inactive); in assay [16], 0.888 (inactive).

`O[C@@H](Cc1ccccc1)[C@H]1C2C=CCCC=C2CN1Cc1cccc(Cl)c1` (stereo not given in full): the composite z-score was -0.328 in assay [1]; -0.0571 in assay [2]; -0.0075 in assay [3]; 0.617 in [4]; 0.944 in [5]; 0.898 in assay [6]. The composite z-score was 1.19 in [7]; 0.61 in [9]; -0.214 in assay [10]; 1.42 in [11]; 1.17 in assay [15]; -0.101 in assay [17]. Further, the results for the composite z-score in [18], in assay [19] and in assay [20] were 0.728, 1.12 and -0.0039, respectively. The z-score in assay [8] is -1.45 (inactive); in assay [12], -0.14 (inactive); in assay [13], -2.92 (inactive); in assay [14], -0.742 (inactive); in [16], 1.35 (inactive).

`COC(=O)[C@@]1(Cc2ccc(F)cc2)[C@H]2c3cc(C(=O)N(C)C)n(Cc4ccccc4)c3C[C@H]2CN1C(=O)c1ccccc1`: the composite z-score was -0.0364 in assay [1]; -0.267 in assay [2]; 0.0103 in assay [3]; 0.314 in assay [4]; 1.58 in [5]; 1.32 in assay [6]. For the same compound, the composite z-score came out at 0.337 in [7]; 1.35 in assay [9]; 2.22 in [10]; 0.964 in assay [11]; 1.73 in assay [15]; 0.318 in assay [17]. Further, the values for the composite z-score in assay [18], in assay [19] and in assay [20] were -0.004, 1.14 and 0.0709, respectively. Moreover, the z-score was 0.403 (inactive) in assay [8]; 0.428 (inactive) in [12]; 1.49 (inactive) in assay [13]; 3.85 (inactive) in [14]; -0.466 (inactive) in assay [16].

On to `CCC[C@@H]1C[C@@]1(CCC)[C@@H](NC(=O)c1ccccc1)c1cccc(Cl)c1`, for which the composite z-score in [1] was determined as 1.63; in [2], 0.249; in assay [3], 0.783; in assay [4], 0.948; in [5], 1.47; in assay [6] it was 0.753. For the same compound, the composite z-score worked out at 1.09 in assay [7]; 2.29 in assay [9]; 0.53 in [10]; 0.596 in assay [11]; 3.23 in [15]; 0.497 in [17]. For the same compound, the results for the composite z-score in [18], in assay [19] and in assay [20] were 0.149, 1.15 and 0.913, respectively. Besides, the z-score in assay [8] was 0.379 (inactive); in assay [12], 1.47 (inactive); in assay [13] it was 1.52 (inactive); in assay [14], 2.12 (inactive); in assay [16], -0.452 (inactive).

Turning to `COC(=O)[C@@]1(Cc2ccc(OC)cc2)[C@H]2c3cc(C(=O)N4CCCC4)n(CCN4CNCC4=O)c3C[C@H]2CN1C(=O)c1ccccc1`, the composite z-score in assay [1] worked out at 2.52; in [2] it was 0.873; in [3], 0.797; in [4], 1.22; in assay [5], 1.4; in [6], 1.78. The composite z-score in [7] was 1.45; in assay [9], 2.37; in assay [10] it was 3.13; in assay [11], -0.871; in [15], 3.77; in assay [17] it was 1.42. In addition, the figures for the composite z-score in assay [18], in assay [19] and in assay [20] were -0.364, 0.293 and 1.15, respectively. In addition, the z-score in assay [8] was 0.632 (inactive); in [12] it was 0.503 (inactive); in [13], 0.706 (inactive); in [14], 0.429 (inactive); in assay [16], -0.977 (inactive).
